# Where two headings read alike, the source gives them in different places.
# Tests used:
# Parameters in all cases: species or system human, MV4-11 + K-562 + COLO205 + SK-N-BE2 + OVCAR-8
# MAPK8 = conditions: read-out: apparent Kd, n = 1
# MTOR = conditions: read-out: apparent Kd, n = 1
# TEC = conditions: read-out: apparent Kd, n = 1
# TNIK = conditions: read-out: apparent Kd, compound concentrations: 100 nM and 1000 nM (sheet 'Samples'), n = 1
# CDK2 = conditions: read-out: apparent Kd, compound concentrations: 100 nM and 1000 nM (sheet 'Samples'), n = 1
# CDK5 = conditions: read-out: apparent Kd, compound concentrations: 100 nM and 1000 nM (sheet 'Samples'), n = 1
# LIMK2 = conditions: read-out: apparent Kd, compound concentrations: 100 nM and 1000 nM (sheet 'Samples'), n = 1
# TESK1 = conditions: read-out: apparent Kd, compound concentrations: 100 nM and 1000 nM (sheet 'Samples'), n = 1
# PIM2 = conditions: read-out: apparent Kd, n = 1
# PRKAG1 = conditions: read-out: apparent Kd, n = 1
# PTK2B = conditions: read-out: apparent Kd, n = 1
# PTK2 = conditions: read-out: apparent Kd, n = 1
# PIK3CG = conditions: read-out: apparent Kd, compound concentrations: 100 nM and 1000 nM (sheet 'Samples'), n = 1
# STK16 = conditions: read-out: apparent Kd, compound concentrations: 100 nM and 1000 nM (sheet 'Samples'), n = 1
# PIK3CA = conditions: read-out: apparent Kd, compound concentrations: 100 nM and 1000 nM (sheet 'Samples'), n = 1
# IRAK3 = conditions: read-out: apparent Kd, compound concentrations: 100 nM and 1000 nM (sheet 'Samples'), n = 1
# ADCK1 = conditions: read-out: apparent Kd, compound concentrations: 100 nM and 1000 nM (sheet 'Samples'), n = 1
# ADRBK1 = conditions: read-out: apparent Kd, n = 1
# STK3 = conditions: read-out: apparent Kd, n = 1
# [1] = compound concentrations:100 nM and 1000 nM (sheet 'Samples')
compound,measurement,setting,value
Cc1cccc(-c2cc(-c3c[nH]nc3-c3ccccn3)ccn2)c1 [GW679395X],potency estimated from few doses,MAPK8; [1],1610 nM
same,potency estimated from few doses,MTOR; [1],501 nM
same,potency estimated from few doses,TEC; [1],1320 nM
Cl.Cl.Cl.c1ccc(Oc2ccc(Nc3ccnc4cc(-c5ccc(CN6CCNCC6)o5)ccc34)cc2)nc1.c1ccc(Oc2ccc(Nc3ccnc4cc(-c5ccc(CN6CCNCC6)o5)ccc34)cc2)nc1 [GW567142A],potency estimated from few doses,"TEC; compound concentrations: 100 nM and 1000 nM (sheet 'Samples'), CATDS: 1.92615538801734E-2",1300 nM
same,potency estimated from few doses,TNIK; CATDS: 1.6971599300490501E-2,2060 nM
CC(C)c1nc(-c2cccc(NS(=O)(=O)c3ccccc3)c2)c(-c2ccnc(Nc3ccc4c(c3)CN(C)CC4)n2)s1 [GSK1649598A],potency estimated from few doses,CDK2; CATDS: 1.6681675288379799E-2,614 nM
same,potency estimated from few doses,CDK5; CATDS: 2.0487115884267999E-2,353 nM
same,potency estimated from few doses,LIMK2; CATDS: 3.5211660098846E-2,116 nM
same,potency estimated from few doses,TESK1; CATDS: 9.9245429656874704E-2,24.2 nM
same,potency estimated from few doses,TNIK; CATDS: 1.2157872123198099E-2,2170 nM
CS(=O)(=O)CCNCc1ccc(-c2ccc3ncnc(Nc4ccc(OCc5cccc(F)c5)c(C(F)(F)F)c4)c3c2)o1 [GW576484X],potency estimated from few doses,"MTOR; compound concentrations: 100 nM and 1000 nM (sheet 'Samples'), CATDS: 9.7740197678702595E-2",599 nM
same,potency estimated from few doses,"PIM2; compound concentrations: 100 nM and 1000 nM (sheet 'Samples'), CATDS: 6.5177951129736497E-2",1150 nM
O=C1N=C(NCc2cccs2)SC1Cc1ccc2ncccc2c1 (centres unmarked) [RO4629078-000],potency estimated from few doses,"MTOR; compound concentrations: 100 nM and 1000 nM (sheet 'Samples'), CATDS: 1.0012071697909601E-2",667 nM
same,potency estimated from few doses,"PRKAG1; compound concentrations: 100 nM and 1000 nM (sheet 'Samples'), CATDS: 1.42415287056141E-2",314 nM
same,potency estimated from few doses,"PTK2B; compound concentrations: 100 nM and 1000 nM (sheet 'Samples'), CATDS: 1.78994015869859E-2",211 nM
same,potency estimated from few doses,"PTK2; compound concentrations: 100 nM and 1000 nM (sheet 'Samples'), CATDS: 1.61758600761754E-2",250 nM
same,potency estimated from few doses,"TEC; compound concentrations: 100 nM and 1000 nM (sheet 'Samples'), CATDS: 8.6375652210939294E-3",1000 nM
CN1C(=O)c2ccccc2N(C)c2nc(Nc3cnn(C4CCNCC4)c3)ncc21 [XMD-17-51],potency estimated from few doses,PIK3CG; CATDS: 5.0205811396743898E-2,50.7 nM
same,potency estimated from few doses,"PRKAG1; compound concentrations: 100 nM and 1000 nM (sheet 'Samples'), CATDS: 1.89897373320012E-2",530 nM
same,potency estimated from few doses,STK16; CATDS: 1.46632885257346E-2,1360 nM
O=C1N=C(NCCc2cccc(Cl)c2)S/C1=C\c1ccc2ncccc2c1 [RO4509201-000],potency estimated from few doses,PIK3CA; CATDS: 0.11246138422507899,274 nM
same,potency estimated from few doses,PIK3CG; CATDS: 5.9148900132827802E-2,1370 nM
same,potency estimated from few doses,"PIM2; compound concentrations: 100 nM and 1000 nM (sheet 'Samples'), CATDS: 5.4743223774465499E-2",1820 nM
Cc1cccc(Nc2nc(NCCN)ncc2C(N)=O)c1 [GSK1292139B],potency estimated from few doses,TNIK; CATDS: 7.7542557386304695E-2,1140 nM
O=C1N=C(NCCc2ccccn2)S/C1=C\c1ccc2ncccc2c1 [RO4508346-000],potency estimated from few doses,STK16; CATDS: 6.4775104376565806E-2,2150 nM
COc1cc(Nc2nccc(N3CCC(NC(=O)C4COc5ccccc5O4)C3)n2)cc(OC)c1OC (centres unmarked) [GSK1379761A],potency estimated from few doses,IRAK3; CATDS: 0.29618099534974801,900 nM
Cl.Oc1cccc(Nc2ccnc3cc(-c4ccncc4)ccc23)c1 [GW494601A],potency estimated from few doses,TNIK; CATDS: 2.0441514499226199E-2,1280 nM
COc1cc(Nc2ccnc3cc(-c4ccncc4)ccc23)cc(OC)c1OC.Cl [GW494610A],potency estimated from few doses,TESK1; CATDS: 2.92896642952412E-2,549 nM
same,potency estimated from few doses,TNIK; CATDS: 2.73925679017063E-2,689 nM
NC1=NC(=O)/C(=C/c2ccc3ncccc3c2)S1 [RO4569139-000],potency estimated from few doses,PIK3CG; CATDS: 0.108121816897262,432 nM
O=C1N=C(NCc2ccccc2Cl)S/C1=C\c1ccc2ncccc2c1 [RO4506917-000],potency estimated from few doses,PIK3CA; CATDS: 0.16964202934765399,283 nM
COc1ccc(Nc2nccc(N3CCC(NC(=O)Nc4ccc5c(c4)OCO5)C3)n2)cc1 (centres unmarked) [GSK1379745A],potency estimated from few doses,TESK1; CATDS: 7.4775560770701202E-2,510 nM
COc1cccc(-n2ncc3c(N/N=C/c4ccc(C(=O)NCCN(C)C)cc4)ncnc32)c1.Cl [GW784307A],potency estimated from few doses,ADCK1; CATDS: 3.1344375728913298E-2,900 nM
same,potency estimated from few doses,IRAK3; CATDS: 2.7757665118228601E-2,1410 nM
Cc1ccc(O)cc1Nc1ccnc2cc(-c3ccc(CN4CCCCC4)o3)ccc12 [GW557777X],potency estimated from few doses,"TEC; compound concentrations: 100 nM and 1000 nM (sheet 'Samples'), CATDS: 1.34758228974899E-2",1040 nM
CNC1=NC(=O)/C(=C/c2ccc3ncccc3c2)S1 [RO4595949-000],potency estimated from few doses,PIK3CG; CATDS: 8.0370856047911096E-2,401 nM
NC(=O)c1cccc(Nc2nccc(Nc3cccc4[nH]ncc34)n2)c1 [GW782612X],potency estimated from few doses,IRAK3; CATDS: 4.1377048408479999E-2,891 nM
O=C1N=C(NCCc2ccccc2F)S/C1=C\c1ccc2ncccc2c1 [RO4498483-000],potency estimated from few doses,PIK3CA; CATDS: 0.16167463298299301,268 nM
CS(=O)(=O)Cc1ccc(Nc2nccc(-c3c(-c4cccc(NC(=O)C5CCCCC5)c4)nn4ncccc34)n2)cc1 [GSK350559A],potency estimated from few doses,ADRBK1; [1],1690 nM
same,potency estimated from few doses,PIM2; [1],2040 nM
same,potency estimated from few doses,STK3; [1],1920 nM
COc1cc(Nc2nccc(N3CCC(NC(=O)c4cccc(C#N)c4)C3)n2)cc(OC)c1OC (centres unmarked) [GSK1379751A],potency estimated from few doses,IRAK3; CATDS: 0.26615341135904602,510 nM
CNC(=O)c1ccccc1Nc1nc(Nc2cccc(CS(C)(=O)=O)c2)ncc1C.O=CO [GSK1520489A],potency estimated from few doses,IRAK3; CATDS: 6.3642542209879499E-2,16.2 nM
same,potency estimated from few doses,"MAPK8; compound concentrations: 100 nM and 1000 nM (sheet 'Samples'), CATDS: 1.2501380881005299E-2",517 nM
same,potency estimated from few doses,"PTK2B; compound concentrations: 100 nM and 1000 nM (sheet 'Samples'), CATDS: 2.8071916989063601E-2",65.5 nM
same,potency estimated from few doses,"PTK2; compound concentrations: 100 nM and 1000 nM (sheet 'Samples'), CATDS: 4.2767285410469903E-2",30.2 nM
same,potency estimated from few doses,STK16; CATDS: 2.3983880535388601E-2,91.1 nM
same,potency estimated from few doses,"TEC; compound concentrations: 100 nM and 1000 nM (sheet 'Samples'), CATDS: 7.2078436601234794E-2",13.5 nM
CN1CCN(Cc2ccc(NC(=O)Nc3ccc(N(C)c4ccnc(Nc5ccc(CS(C)(=O)=O)cc5)n4)cc3)cc2)CC1.Cl [GW827654A],potency estimated from few doses,ADCK1; CATDS: 3.6113243316098803E-2,1520 nM
Cn1cc(-c2cnc(N)c3c(-c4ccc5c(c4)CCN5C(=O)Cc4ccccc4)csc23)cn1 [GSK2593074A],potency estimated from few doses,STK3; [1],1890 nM
CN(C)Cc1ccc(-c2ccc3c(Nc4ccc(Oc5ccccn5)cc4)ccnc3c2)o1 [GW567148X],potency estimated from few doses,"PTK2B; compound concentrations: 100 nM and 1000 nM (sheet 'Samples'), CATDS: 2.12691468378991E-2",830 nM
same,potency estimated from few doses,"PTK2; compound concentrations: 100 nM and 1000 nM (sheet 'Samples'), CATDS: 2.1089063317390098E-2",850 nM
Nc1ncc(-c2cn[nH]c2)c2scc(-c3ccc4c(c3)CCN4C(=O)Cc3ccccc3)c12 [GSK2593067A],potency estimated from few doses,"STK3; compound concentrations: 100 nM and 1000 nM (sheet 'Samples'), CATDS: 6.6601304210445203E-2",1190 nM
CC(=O)N1CCN(c2ccc(Nc3nccc(-c4sc(C(C)C)nc4-c4cccc(NS(=O)(=O)c5ccccc5)c4)n3)cn2)CC1 [GSK1645872A],potency estimated from few doses,"ADRBK1; compound concentrations: 100 nM and 1000 nM (sheet 'Samples'), CATDS: 2.7359704437324502E-2",943 nM
same,potency estimated from few doses,CDK2; CATDS: 2.76064563935246E-2,919 nM
same,potency estimated from few doses,CDK5; CATDS: 3.88696390995786E-2,420 nM
same,potency estimated from few doses,LIMK2; CATDS: 4.5143474402307197E-2,319 nM
COc1cc2ncn(-c3cc(OCCCc4ccccc4)c(C(N)=O)s3)c2cc1OC [GSK205189A],potency estimated from few doses,PRKAG1; [1],1310 nM
same,potency estimated from few doses,PTK2B; [1],642 nM
same,potency estimated from few doses,PTK2; [1],678 nM
Fc1cc(Cl)ccc1Nc1ccnc2cc(-c3ccc(CN4CCOCC4)o3)ccc12 [GW560109X],potency estimated from few doses,TNIK; CATDS: 4.94410528213204E-2,2050 nM
CNc1nccc(-c2c(-c3ccc(F)cc3)ncn2C2CCN(C)CC2)n1 [SB-222903],potency estimated from few doses,MTOR; [1],295 nM

# — paper PMC11062922 (Nature Chemical Biology, 2023)
